IL-1B inflam inh = qHTS for Inhibitors of Inflammasome Signaling: IL-1-beta AlphaLISA Primary Screen. activity change, % at 57.5 µM. actives 4.7% (n = 360,000). THP-1 LPS/ATP IL-1B secretion, AlphaLISA, 16 h; active compounds read low; in the data active = activity change below about -50%; inconclusive = mostly about -30% to -49%; also: % is scaled to controls: 0 for no effect and ±100 for the full control effect
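THP-1 cells pretreated 1 hr with compounds (up to 57.5 uM final), then stimulated with LPS (250 ng/mL final) plus ATP (1.25 mM final); secreted IL-1B measured by AlphaLISA after 16 hr, decreased signal indicating inhibition.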
Chronic BCR inh = qHTS Assay to Find Inhibitors of Chronic Active B-Cell Receptor Signaling; AID 493014, 2011; Potency, µM (top dose mostly 46.1 µM), for inactives: at the highest dose activity change, negative = inhibition, actives largely listed as inhibitors; actives 0.05% (n = 340,000); ABC-DLBCL IkBa-CBG/CBR reporter, luminescence ratio, 4 h; active = well fitted inhibition curve with a large enough effect in the signal ratio, with a control signal flat, not every such curve was filed as active; inconclusive = small, poorly fitted or top-dose-only effect, or effect the other way, or a change in a side signal; the % refers to the signal ratio;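 also: potency is read from the fitted curve at half-maximal effect; plate controls were basal doxycycline-induced cells for no effect and cells given 10 µM MG132 for full effect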
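TMD8 human ABC-DLBCL cells with doxycycline-inducible IκBα–green luciferase fusion and unfused red luciferase, in 0.5% FBS medium; compounds up to 46 uM, 4 h at 37C. Green/red luminescence ratio, filter-overlap corrected, fitted to concentration-response curves.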
DT40 TDP1 no CPT = qHTS for Inhibitors of human tyrosyl-DNA phosphodiesterase 1 (TDP1): qHTS in cells in absence of CPT; DT40 Tdp1-/- hTDP1 cells, no CPT, ATP luminescence, 48 h; actives 15% (n = 420,000); Potency, µM (titrated, usually from 46.2 µM), for inactives: at the top dose activity change, negative = growth inhibition, actives largely listed as inhibitors; also: potency is read from the fitted curve at half-maximal effect; % is scaled to controls: 0 for no effect and ±100 for the full control effect; nearly all actives have a fitted effect of over 55% in size
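DT40 Tdp1-/-;hTDP1 cells, no CPT (DMSO vehicle only), 400 cells/well; compounds pin-transferred; ≥48 hr, 37 °C; CellTiter-Glo 30 min RT dark, luminescence read.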
SW480 rerep = A quantitative high throughput screen for small molecules that induce DNA re-replication in SW480 colon adenocarcinoma cells. SW480 DNA re-replication, Hoechst DNA content imaging, 48 h. Potency, µM (highest dose often 46.1 µM), for the others: at the highest dose re-replication activation, actives largely listed as activators. actives 1.8% (n = 340,000). AID 624297, 2012; also: potency is read from the fitted curve at half-maximal effect; % of control where 0% means no effect; nearly all actives have a fitted effect of over 55% in size
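First, 250 cells per well were seeded. Next, compound or vehicle (23 nL) was pinned in, plates sat 48 hr at 37 C. Finally Hoechst was added for 40 min before fluorescence scanning.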
DT40 TDP1 CPT = qHTS for Inhibitors of human tyrosyl-DNA phosphodiesterase 1 (TDP1): qHTS in cells in presence of CPT. chicken DT40 Tdp1-/-;hTDP1 cells + 20 nM CPT, ATP luminescence, 48 h. Potency, µM (top dose mostly 46.2 µM), for inactives: at the top dose activity change, negative = growth inhibition, usual class: inhibitors. actives 12% (n = 420,000). AID 686979, 2013; also: potency is read from the fitted curve at half-maximal effect; % is scaled to controls: 0 for no effect and ±100 for the full control effect; nearly all actives have a fitted effect of over 55% in size
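Chicken DT40 Tdp1-/- cells complemented with human TDP1, 400 cells/well, exposed to compounds plus 20 nM camptothecin for at least 48 h at 37 C; viability read as ATP content by CellTiter-Glo luminescence.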
MCF10A rereplic = A quantitative high throughput screen for small molecules that induce DNA re-replication in MCF 10a normal breast cells | Potency, µM (top dose mostly 46.1 µM), inactives show at the highest dose activity, positive = re-replication, hits mostly activators | MCF 10A DNA re-replication, Hoechst nuclear intensity, 48 h | AID 624296, 2012 | actives 2.9% (n = 350,000); also: potency is read from the fitted curve at half-maximal effect; % of control where 0% means no effect; nearly all actives have a fitted effect of over 50% in size
Starred values were filed as active, the others as inactive; ? = inconclusive; . = no result shown; [ ] = dose if it differs, or a comment. Only some compounds are listed: those with a hit (about 19% of all), similar ones and a draw of the others. Unless noted, calls follow the shape of the dose curve; as a rule, active = well fitted curve in the direction sought with a large enough effect; inconclusive = small, poorly fitted or top-dose-only effect, or another doubt; inactive = no such curve, though single readings can be large; an effect the other way counts as inactive or inconclusive.

SMILES | IL-1B inflam inh | Chronic BCR inh | DT40 TDP1 no CPT | SW480 rerep | DT40 TDP1 CPT | MCF10A rereplic
O=C(NCc1ccccc1Cl)C1CCC(CNc2c(N3CCOCC3)c(=O)c2=O)CC1 (centres undefined) | -5 | ? | -7% | 3% | -5% | 11%
Cc1ccc(N(C)S(=O)(=O)c2c(C)noc2/C=C/N(C)C)cc1 | -17 | 8% | ? | 15% | 18µM* | ?
CCN(CC)CCn1c(=N)n(CC(O)COc2ccccc2C)c2ccccc21 (centres undefined) | . | . | 2.6µM* | . | 8.2µM* | .
CCOC(=O)c1c(C)n(-c2ccccc2)c2ccc(OC(=O)c3ccc(OCC)c(OCC)c3)cc12 | . | . | 18µM* | . | ? | .
O=c1[nH]cnc2sc(-c3ccccc3)cc12 | -1 | ? | -12% | -16% | -25% | 2%
O=C(NCC(=O)N1CC=C(c2ccccc2)CC1)c1ccc(OC(F)F)cc1 | 25 | -1% | 7.3µM* | ? | 7.3µM* | 8.2µM*
Cc1c(CN2CCCC(C(=O)c3cccc(OC(C)C)c3)C2)c(=O)n(-c2ccccc2)n1C (centres undefined) | 21 | 3% | -6% | -2% | 11% | -3%
COc1ccc(/C=C2/SC(=O)N(CCNC(=O)C3CCCN3C(=O)c3cccs3)C2=O)cc1 (centres undefined) | -149* | 2% | ? | 4% | ? | 3%
O=C(CN1CCN(Cc2ccccc2F)CC1)Nc1ccccc1Cl | -10 | -18% | -13% | -16% | 6% | 0%
Cc1cc(C)n(Cc2ccc(NC(=O)c3nn(C)cc3[N+](=O)[O-])cc2)n1 | -63* | ? | 2% | 2.9µM* | -3% | 2.3µM*
COc1ccc(N2CCN(C(=O)C3CCN(S(=O)(=O)c4cn(C)cn4)CC3)CC2)cc1 | . | . | 3% | . | -5% | .
CC(C)(C)c1ccc(C(=O)NCc2ccc(Cl)cc2)cc1 | -4 | 8% | -9% | ? | -15% | -3%
CC(NC(=O)C1CCC(C(C)(C)C)CC1)C(c1ccccc1)N1CCOCC1 (centres undefined) | 5 | -1% | 23µM* | ? | ? | 12%
COc1cccc(C=NNC(=S)NN=Cc2cccc(OC)c2OC)c1OC | 20 | . | 4.1µM* | -4% | 4.6µM* | 18µM*
Cn1c(-c2ccccc2)cnc1NCc1ccccc1 | -1 | ? | ? | ? | ? | 23%
CCC(C)[C@H](NC(=O)c1cc2cc(Cl)ccc2n1C)C(=O)N1CCC(C(=O)O)CC1 (some centres undefined) | 1 | 7% | -7% | -1% | 0% | 0%
CC1(Oc2ccc3ccccc3c2)CCN(Cc2ccc(OC(F)(F)F)cc2)C1 (centres undefined) | 0 | . | -24% | . | -25% | .
C/C(=N\O)c1cc(Cl)cc(Cl)c1O | -83* | 6% | -18% | 7% | -2% | 0%
O=C(CN1C(=O)NC2(CCCCCC2)C1=O)N1CCC(Cc2ccccc2)CC1 | 17 | 5% | 16µM* | 1% | ? | 25%
O=Cc1ccccc1OCCCOc1cccc2cccnc12 | -11 | ? | 2.1µM* | 96% | 4.6µM* | 18µM*
CSc1ccc(C(=O)C2CCCN(Cc3cccn3-c3cccnc3)C2)cc1 (centres undefined) | -96* | 1% | 5.2µM* | 3% | 4.6µM* | ?
CN1C(=O)/C(=C/c2ccc(-c3ccccc3[N+](=O)[O-])o2)SC1=Nc1ccc(Cl)c(C(=O)O)c1 | 8 | 16% | -20% | -1% | ? | 15%
COc1ccc(NC(=O)c2ccc3[nH]c(C)cc(=O)c3c2)cc1 | . | . | -17% | . | 1% | .
CCn1cc(CN2CCC(C(=O)Nc3ccc(Oc4ccccc4)nc3)CC2)cn1 | 4 | 0% | 21µM* | -4% | -68% | 10%
C[C@H](NC(=O)c1[nH]cnc1C(=O)Nc1cccc(Cl)c1)c1ccccc1 | 4 | 19% | 16µM* | -3% | ? | -6%
SMILES | IL-1B inflam inh | Chronic BCR inh | DT40 TDP1 no CPT | SW480 rerep | DT40 TDP1 CPT | MCF10A rereplic
CCNC(=S)N/N=C(\C)c1cccc(C(F)(F)F)c1 | -23 | ? | ? | -3% | ? | -3%
Cc1nnc2sc(-c3ccc(NC(=O)c4ccc(-c5ccc(Cl)cc5Cl)o4)cc3)nn12 | 21 | . | ? | 0% | 16µM* | 6%
COc1ccc(N2CCC(CNC(=S)Nc3c(C)cc(C)cc3C)C2)cc1 (centres undefined) | 0 | 5% | ? | 8% | ? | 29%
O=C(CS(=O)(=O)c1ccccc1)Nc1ccccc1Br | -28 | . | -7% | 1% | ? | -2%
CCOC(=O)C1(CCOc2ccccc2)CCN(Cc2cccc3nonc23)CC1 | -27 | 6% | ? | 8% | ? | ?
CCCc1cc(=O)oc2cc(C)cc(OCC(=O)NCc3ccccn3)c12 | 14 | 2% | -18% | 4% | 18µM* | -20%
COc1ccc2noc3c2c1C(=O)c1ccccc1-3 | ? | . | 18µM* | 13% | 15µM* | -2%
S=C1Cc2ccccc2N1 | -101* | ? | 0.73µM* | ? | 0.92µM* | ?
Cc1ccc(S(=O)(=O)N2[C@@H](c3ccc(C(C)C)cc3)C(C(=O)O)=C[C@H]2C(C)(C)C)cc1 | 165 | -4% | -29% | 19%[9.22 µM] | ? | 24%
CCc1nc(SCC(=O)N2CCN(C(=O)c3ccco3)CC2)c2c3c(sc2n1)CCCC3 | 22 | 0% | 13µM* | 3% | ? | ?
CCOc1ccc(C(=O)Nc2ccc3nc(N(CC)CC)cc(C)c3c2)cc1 | . | . | ? | . | 18µM* | .
COc1ccc(S(=O)(=O)NCCc2csc3nc(-c4ccc(Cl)cc4)nn23)cc1C | . | -4% | 13µM* | . | 16µM* | .
Cc1ccc(S(=O)(=O)Nc2cc(Cl)c3oc4c(c3c2)CCCC4)cc1 | . | . | 13µM* | . | ? | .
CCC(C)C(=O)Nc1nc(-c2ccc3c(c2)NC(=O)CO3)cs1 (centres undefined) | -15 | 5% | 18µM* | -3% | ? | 12%
O=[N+]([O-])c1ccc(N=Cc2ccc(Br)c([N+](=O)[O-])c2)cc1 | -99* | ? | 5.2µM* | ? | 5.2µM* | ?
COCC(=O)N1CCC(Oc2ccc(C(=O)NC(C)c3nc(C)sc3C)cc2)CC1 (centres undefined) | 3 | 0% | 8% | 19% | 0% | 4%
O=S(=O)(NCc1ccccc1)c1cccs1 | 11 | -1% | -43% | ? | 0.082µM* | 19%
O=C(c1cc2ccccn2n1)N1CCCC1 | . | -8% | . | . | . | .
